Source: PubChem BioAssay
ssDAF-12 act: activates DAF-12 receptor from parasite S. stercoralis. HEK293 ssDAF-12/GRIP1 lit1-tk-luc reporter, luminescence; % of 3 µM dafachronic acid response. activation, % at 6.8 µM. 370,000 tested, 1% active. AID 652126;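 active = activation above the mean over all tested compounds plus 3 SD, cut at about 0.9% in these data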;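 note: 0% = DMSO-only wells and 100% = 3 µM delta7-dafachronic acid wells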
DAX1 inh-1: inhibitors of DAX1 repression of SF-1 activated StAR promoter; HEK293T StAR-luciferase reporter, SF-1/DAX-1 repression relief; inhibition, % at 6.8 µM; 370,000 tested, 1.1% active;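 active = inhibition above the mean over all tested compounds plus 3 SD, cut at about 3.6% in these data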;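 note: 0% = DAX-1 cells with DMSO and 100% = cells lacking DAX-1 with DMSO; higher inhibition means more luminescence from relief of DAX-1 repression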
hcDAF-12 act: activators of H. contortus DAF-12 nuclear receptor; HEK293 hcDAF-12 lit1-tk-luc reporter, luminescence; 0% DMSO, 100% Δ7-dafachronic acid; activation, % at 6.8 µM; 370,000 tested, 1.4% active;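 active = activation above the mean of all tested compounds plus 3 SD, cut at about 5.5% in these data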;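 note: 100% = response to 3 µM Δ7-dafachronic acid high control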
DAX1 inh-2: inhibitors of human orphan nuclear receptor DAX1 (NR0B1); HEK293 Gal4-DAX1 luciferase reporter, luminescence; inhibition, % at 6.75 µM; 340,000 tested, 0.99% active; AID 504766;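 active = inhibition above the mean over all tested compounds plus 3 SD, cut at about 4.2% in these data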;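 note: 0% = DAX1-transfected cells with DMSO and 100% = empty-vector control cells with DMSO; inhibition shows as a rise in luminescence from relieved DAX1 repression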
Target sequence (P51843 207-470 limits assumed): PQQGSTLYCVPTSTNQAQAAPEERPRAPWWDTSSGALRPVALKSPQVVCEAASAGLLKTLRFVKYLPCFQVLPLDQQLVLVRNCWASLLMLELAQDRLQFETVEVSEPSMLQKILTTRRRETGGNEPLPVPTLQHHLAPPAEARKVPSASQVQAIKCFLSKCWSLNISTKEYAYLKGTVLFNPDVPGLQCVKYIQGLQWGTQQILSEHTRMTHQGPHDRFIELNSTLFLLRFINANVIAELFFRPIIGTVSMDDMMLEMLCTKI
Wee1 degr inh: inhibitors of human Wee1 degradation; P30291; HeLa Luc-Wee1K328M stability, luciferase luminescence; 100% = proteasome inhibitor MG132 effect; reporter increase, % at 5 µM; 220,000 tested, 1.2% active; AID 1321;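 active = activation above the mean of all tested compounds plus 3 SD, set per screening run, cut at about 8.8% in these data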;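 note: cells exposed to compound for 20 h before luminescence read; 0% = DMSO alone and 100% = MG132 at 30 µM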
hgDAF12 agonist: agonists of H. glycines DAF-12 nuclear receptor | HEK293 GAL4-hgDAF12 UAS-luciferase reporter, agonist luminescence; normalized to butyrate control | activation, % at 6.8 µM | 370,000 tested, 1.8% active;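 active = activation above a cutoff set at the mean of all screened compounds plus 3 SD, cut at about 10% in these data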;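 note: 0% = DMSO wells and 100% = sodium butyrate wells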
LXRb hcDAF ctr: LXR-beta agonism as hcDAF-12 counter-screen | shares compounds with hcDAF-12 act | 3,400 tested, under 10 active | activation, % at 6.8 µM | HEK293 Gal4-LXR tk-luc reporter, luminescence, 24 h; normalized: DMSO 0%, positive control 100%;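 active = mean percent activation of the reporter above a cutoff set as the average over tested compounds plus their standard deviation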
hcDAF12 ag: hcDAF-12 agonism, confirmation assay; HEK293 hcDAF-12 lit1-tk-luc reporter, luminescence; % of Δ7-dafachronic acid response; AID 743032; 3,400 tested, 61% active; activation, % at 6.8 µM; shares compounds with hcDAF-12 act;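 active = mean activation across triplicate tests above the threshold derived from the earlier primary screen, cut at about 5.5% in these data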;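 note: 0% = DMSO only wells and 100% = 3 µM Δ7-dafachronic acid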
* hit, by the source's call; / = no result shown. Compounds with a hit are over-represented: about 4.6% of the library has one in this group of screens.

SMILES	ssDAF-12 act	DAX1 inh-1	hcDAF-12 act	DAX1 inh-2	Wee1 degr inh	hgDAF12 agonist	LXRb hcDAF ctr	hcDAF12 ag
CCCCC#CC(CC)NCc1ccc(OC)cc1OC (centres undefined)	-2	/	-3	/	/	0	/	/
COc1ccc(S[C@]2(C(=O)NC3CC3)CC(=O)N[C@@H]2c2ccc(OC)cc2)cc1	-1	0	0	/	/	3	/	/
C#Cc1ccc2c(c1)COc1c3ccccc3nn1-2	1.8*	3	11*	2	/	12*	2	8.3*
Nc1ccc(-c2cnc3ccccc3n2)cc1	0	2	7.1*	/	/	11*	2	7.5*
Cc1ccc(C)n1-c1ccc(-c2ccn[nH]2)cc1	-1	1	0	0	2	4	/	/
CC(NC(=O)CCSCc1ccccc1F)c1ccccc1 (centres undefined)	-1	0	3	0	/	6	/	/
COC(=O)c1c(NC(=O)COC(=O)CC(NC(C)=O)c2ccccc2)sc(C)c1C (centres undefined)	-1	2	-1	1	/	-2	/	/
O=C(COc1ccccc1)Nc1ccc(Cl)cn1	0	1	0	-1	0	2	/	/
N#Cc1ccc(Cl)cc1NC(=O)COC(=O)[C@H](CCC(N)=O)NC(=O)c1ccc(F)cc1	0	1	9.4*	0	2	0	0	1
CCCCCOc1ccc(NS(C)(=O)=O)cc1	0	1	8.0*	1	2	2	0	4
Cc1cc2ccccn2c1C(=O)Nc1ccc(Cl)cc1	0	1	8.8*	3	3	10	1	9.4*
COc1ccc(-n2c(SCC(=O)Nc3ccccc3-c3ccccc3)nnc2-c2ccco2)cc1	-2	-1	-4	/	/	-2	/	/
CSc1ccc(S(=O)(=O)NCC(=O)OCC(=O)N(C)CC(=O)Nc2ccc(F)cc2)cc1[N+](=O)[O-]	0	-1	-2	0	/	3	/	/
Cc1ccc2c(c1)sc(=NC(=O)c1cccs1)n2C	1.6*	2	7.9*	-4	1	15*	1	23*
CC(C)CCNC(=O)CCC(=O)NNc1nc2ccccc2c2nc(-c3ccccc3)nn12	0	0	6.8*	-1	0	2	0	2
N/C(=N\OC(=O)c1ccco1)c1ccccc1	-1	3	3	4	0	8	/	/
CN1CCN(C(=O)c2cc3sccc3n2CC(=O)c2ccccc2)CC1	-1	0	0	0	-1	1	/	/
CC(NC(=O)c1noc2c1CCCCC2)c1ccccc1 (centres undefined)	0	1	0	0	0	2	/	/
COc1ccccc1C(=O)N/C(N)=N/c1nc2ccccc2o1	1.1*	1	7.0*	0	3	4	1	8.6*
C(=C\c1nc(-c2ccncc2)no1)/c1ccccc1	0	2	5	2	-3	10	/	/
COC(=O)c1ccc(N2CCOCC2)c(NC(=O)c2cccnc2)c1	-1	-2	2	1	/	-1	/	/
Cc1ccc2c(c1)sc(=NC(=O)C1CC1)n2C	1.7*	3	8.7*	3	1	13*	1	14*
COCCNC(=S)NNc1ccccc1[N+](=O)[O-]	0	-1	8.7*	0	-2	2	0	5
Cc1cc(O)c(C(=O)/C=C/c2ccc(C(C)C)cc2)c(=O)o1	1.1*	2	8.6*	5.7*	/	11*	0	3
Cc1ccccc1N1CCN(Cc2c[nH]c3ccccc23)CC1	0	0	6.6*	0	0	1	0	4
SMILES	ssDAF-12 act	DAX1 inh-1	hcDAF-12 act	DAX1 inh-2	Wee1 degr inh	hgDAF12 agonist	LXRb hcDAF ctr	hcDAF12 ag
Cc1ccnc(NS(=O)(=O)c2ccc(N3C(=O)Nc4ccccc4N3O)cc2)c1	-1	1	1	0	5	0	/	/
Oc1ccccc1C1NN=C(c2ccccc2)S1 (centres undefined)	4.2*	4.1*	20*	3	/	16*	2	16*
Cc1ccc(S(=O)(=O)NC(=O)C2(C)CCN2C(=O)Cc2cccs2)nc1 (centres undefined)	0	2	-1	/	/	-4	/	/
CCCC[C@H]1C2CC(OC(=O)Nc3ccccc3)C(C2)[C@H]2CCCCN21 (some centres undefined)	-1	0	-3	/	/	0	/	/
C[C@@H](NCCCn1ccc(NC(=O)OCc2ccccc2)nc1=O)c1cccc2ccccc12	-1	1	0	-1	/	-1	/	/
CCS/C(N)=N/N=C/c1cc(C)ccc1O	1	3	7.9*	0	1	7	2	6.2*
OC(c1ccc(F)cc1)c1ncc(-c2ccccc2Cl)[nH]1 (centres undefined)	0	1	2	/	/	6	/	/
O=C(Nc1cccc(F)c1)Nc1ccccn1	-1	1	8.7*	3	4	8	1	1
O=C(Nc1ccccc1Cl)c1cc2ccccc2o/c1=N\O	2.1*	2	11*	4.7*	/	13*	1	13*
Oc1cccc(C2c3[nH]c4ccccc4c3CCN2Cc2ccc3c(c2)CCO3)c1 (centres undefined)	-1	2	5	0	6	-3	/	/
OC(c1ccccc1)(c1ccccc1)C1CCN(CCCOc2ccc(Br)cc2)CC1	-1	0	-1	/	/	1	/	/
CC(=O)c1sc(NC(=O)c2oc3ccc(F)cc3c2C)nc1C	0	3	6.9*	2	/	3	1	4
C=CCN1C=CC(=CC=C(C#N)C#N)C=C1	0	1	8.5*	4.5*	9	4	0	3
CC1Cc2ccccc2N1C(=O)c1ccc(F)c(S(=O)(=O)N2CCOCC2)c1 (centres undefined)	0	-1	1	0	/	-3	/	/
CCOC(=O)C(C(=O)OCC)C(Nc1cccc(Br)c1)c1ccccc1 (centres undefined)	-2	-1	-1	-3	0	-1	/	/
CC(c1ccccc1)N1CC[C@H]2C=CC[C@@H](C(=O)Nc3ccc(F)c(F)c3)[C@H]2C1=O (some centres undefined)	-1	/	1	/	/	-1	/	/
N/C(CS(=O)(=O)c1ccccn1)=N\OC(=O)c1ccc(Cl)cc1	0	0	4	1	2	3	/	/
Cc1c(C(=O)N2CCCC2)oc2ccc(Br)cc12	-1	0	2	0	/	3	/	/
COc1ccc(/C=N/NC(=O)CCC(=O)Nc2ccccc2)cc1OC	-1	0	0	1	-1	2	/	/
O=C(N/N=C/c1cn(-c2ccccc2)nc1-c1cc2ccccc2o1)c1cccnc1	1.2*	1	8.6*	0	0	4	1	11*
O=C(N=Nc1c(O)[nH]c2ccccc12)c1ccc(CN2CCOCC2)cc1	-1	1	-1	2	2	2	/	/
